Data published in PubChem BioAssay (NCATS).
“And” between values parts separate entries of the source, which are not always exact repeats. Equal entries are not always repeated. Results filed as inconclusive are left out. A call without a number means that no potency is given here. The source made the active and inactive calls. The call rests on the fitted dose curve; in most records, active means well fitted cell-killing curve with a large enough effect; inconclusive means small, poorly fitted or top-dose-only effect, or effect the other way; inactive means flat fitted curve, though single readings scatter. Non-standard residues stand in square brackets, D forms with d. Residues, ends and D or L forms follow the SMILES beside them. Peptide text beside a SMILES is read from it. *: point of attachment. Sta = CC(C)C[C@H](N)[C@@H](O)CC(=O)O; Isovaleryl = CC(C)CC(=O)*

tested on: CAOV3; experiment: Primary qHTS to identify gynecologic anti-cancer compounds using libraries of approved drugs and bioactive compounds (AID 1345084); settings: Gynecologic cancer cell panel viability, ATPlite luminescence, 48 h; series mostly up to 57.5 µM; further: nearly all actives have a fitted effect of over 55% in size
Source text: National Center for Advancing Translational Sciences [NCATS] Assay Overview: Chemotherapeutic drug responses vary from cancer to cancer and from patient to patient. These variations could be caused by a number of factors including patient genomic background, tumor mutations, tumor heterogeneity, and aspects of drug treatment. Chemotherapeutic drug resistance is also a common issue and can lead to ineffective treatment and patient death. Here we have profiled the cell killing effects of thousands of compounds to characterize the responses in three gynecological cancers, identify cancer-selective compounds, and understand the diversity of responses to these compounds from pan-cancer suppressors to single cell line selective compounds. In this assay, we screened a 7,914 compound drug library that included approved drug and bioactive compounds in six ovarian, three cervical, and […] placental cancer cell lines using the ATPlite assay for cell viability. […] The cervical cancer cell lines included HeLa, Ca Ski, and C-33 A. The placental cancer cell lines included JEG-3. HEK 293T cells were used as the control cell line to determine the selectivity index. ATPlite is a luminescence based assay reliant on the conversion of a luciferase substrate to light in the presence of ATP. As a cytotoxic compound will suppress growth and decrease the number of cells, the concentration of ATP will decrease, and less light signal will be detected in the well.
Assay Protocol Summary: 1,000 cells in 4 uL of media were dispensed into white, solid bottom 1536-well plates using a Multidrop Combi (Thermo Scientific). The Assay plates were incubated for 16 hours at 37 C with 5% CO2 in assay plates, followed by the addition of 23 nL of DMSO or drug dissolved in DMSO. Each compound was assayed in five concentrations (0.092, 0.46, 2.3, 11.5, and 57.5 uM), using the automated Wako 1536 Pin Tool workstation and incubated at 37 C with 5% CO2 48 hours. 4 uL of ATPlite, the ATP monitoring reagent, was then added to the each well of the assay plates using the Multidrop Combi reagent dispenser followed by incubation for 15 minutes at room temperature. The resulting luminescence was measured using the ViewLux plate reader.
Potency means the concentration at half of the fitted maximal effect.

SMILES | Potency
CC(C)CC(=O)N[C@H](C(=O)N[C@H](C(=O)N[C@@H](CC(C)C)[C@@H](O)CC(=O)N[C@@H](C)C(=O)N[C@@H](CC(C)C)[C@@H](O)CC(=O)O)C(C)C)C(C)C (Isovaleryl-VV[Sta]A[Sta]-OH) | inactive
COc1cc(Nc2c(C#N)cnc3cc(OCCCN4CCN(C)CC4)c(OC)cc23)c(Cl)cc1Cl | 6.31 µM (active)
CC(S)C(=O)NCC(=O)O (stereo not given) | inactive
O=C(O)c1cccc(-c2noc(-c3ccccc3F)n2)c1 | 10 µM (active) and 11.2 µM (active)
CC1Cc2ccccc2N1NC(=O)c1ccc(Cl)c(S(N)(=O)=O)c1 (stereo not given) | inactive
COC1=C(OC)C(=O)C(CCCCCCCCCCO)=C(C)C1=O | inactive
Nc1cc(C(Cl)=C(Cl)Cl)c(S(N)(=O)=O)cc1S(N)(=O)=O | inactive
CN(C)[C@@H](CCOc1cccc2ccccc12)c1ccccc1 | inactive
Cc1cc(=O)c2c(O)c3c(O)cc(=O)c4c3c3c(cc(O)c1c23)C(C)(C)C=4O | 4.47 µM (active)
Cc1cc(=O)oc2cc(O)ccc12 | inactive
NNc1nncc2ccccc12 | inactive
Oc1ccc(OCc2ccccc2)cc1 | inactive
O=C(NCCO[N+](=O)[O-])c1cccnc1 | inactive
Cc1cccc(C)c1OCC(=O)N[C@@H](Cc1ccccc1)[C@@H](O)C[C@H](Cc1ccccc1)NC(=O)[C@H](C(C)C)N1CCCNC1=O | inactive
Cc1ccc(C)c(OCCCC(C)(C)C(=O)O)c1 | inactive
Cc1ccc(Nc2nccc(N(C)c3ccc4c(C)n(C)nc4c3)n2)cc1S(N)(=O)=O | inactive
COC(=O)[C@H](Cc1ccccc1)NC(=O)[C@@H](N)CC(=O)O (H-Asp-Phe-OMe) | inactive
Cc1nccn1CC1CCc2c(c3ccccc3n2C)C1=O (stereo not given) | inactive
CN1CCC(=C2c3ccccc3CCc3sccc32)CC1 | inactive
CC(C)c1ccc2oc3nc(N)c(C(=O)O)cc3c(=O)c2c1 | 6.31 µM (active)

SMILES | Potency
O=C(NOCC1CC1)c1ccc(F)c(F)c1Nc1ccc(I)cc1Cl | inactive
Cc1nc2n(c(=O)c1CCN1CCC(c3noc4cc(F)ccc34)CC1)CCCC2 | inactive
Clc1ccc(C(Cn2ccnc2)OCc2ccc(Sc3ccccc3)cc2)c(Cl)c1 (stereo not given) | inactive
CNC[C@H](O)c1ccc(O)c(O)c1 | inactive
Cc1cc2cc3c(C)cc(=O)oc3c(C)c2o1 | inactive
CC1(C)CCC(C)(C)c2cc(NC(=O)c3ccc(C(=O)O)cc3)ccc21 | inactive
S=c1nc[nH]c2nc[nH]c12 | inactive
CC1=C(C)C(=O)C(C(CCCCCC(=O)O)c2ccccc2)=C(C)C1=O (stereo not given) | inactive
CC(=O)O[C@H]1C(=O)[C@@]2(C)C([C@H](OC(=O)c3ccccc3)[C@]3(O)C[C@H](OC(=O)[C@H](O)[C@@H](NC(=O)c4ccccc4)c4ccccc4)C(C)=C1C3(C)C)[C@]1(OC(C)=O)CO[C@@H]1C[C@@H]2O (stereo not given in full) | inactive
O=C1CCc2ccc(OCCCCN3CCN(c4cccc(Cl)c4Cl)CC3)cc2N1 | inactive
CC(C)c1nc(CN(C)C(=O)N[C@H](C(=O)N[C@@H](Cc2ccccc2)C[C@H](O)[C@H](Cc2ccccc2)NC(=O)OCc2cncs2)C(C)C)cs1 | inactive
CCc1nc(N)nc(N)c1-c1ccc(Cl)cc1 | inactive
COc1c2occc2cc2ccc(=O)oc12 | inactive
NS(=O)(=O)c1cc(C(=O)O)c(NCc2ccco2)cc1Cl | inactive
Cc1cc2c(s1)Nc1ccccc1N=C2N1CCN(C)CC1 | inactive
COc1cc(OC)c(C(=O)CCCN2CCCC2)c(OC)c1 | inactive
COc1cc(C(C)=O)ccc1OCCCN1CCC(c2noc3cc(F)ccc23)CC1 | inactive
c1ccc2[nH]c(-c3cscn3)nc2c1 | inactive
CCOC(=O)c1c(C)n(C)c2ccc(O)cc12 | inactive
Clc1ccc(C(Cn2ccnc2)OCc2c(Cl)cccc2Cl)c(Cl)c1 (stereo not given) | inactive
